Results filed as inconclusive are left out. Calls of active or inactive are those of the source. Rule for the calls: active = hit-call score of the fitted dose curve at least 0.9, where 1 is the maximum; inconclusive = response in the unintended direction; inactive = score below 0.9.
Legend:
[1] = biological target: human Adrenergic, Alpha 2A Receptor (Adra2A), ADRA2A (gene 150) (UniProt P08913); assay: NVS_GPCR_hAdra2A: NovaScreen (NVS) G Protein-Coupled Receptor Assay for human Adrenergic, Alpha 2A Receptor (Adra2A) (AID 2283257)
Chain of human Adrenergic, Alpha 2A Receptor (Adra2A), ADRA2A (gene 150) (P08913 whole entry, looked up): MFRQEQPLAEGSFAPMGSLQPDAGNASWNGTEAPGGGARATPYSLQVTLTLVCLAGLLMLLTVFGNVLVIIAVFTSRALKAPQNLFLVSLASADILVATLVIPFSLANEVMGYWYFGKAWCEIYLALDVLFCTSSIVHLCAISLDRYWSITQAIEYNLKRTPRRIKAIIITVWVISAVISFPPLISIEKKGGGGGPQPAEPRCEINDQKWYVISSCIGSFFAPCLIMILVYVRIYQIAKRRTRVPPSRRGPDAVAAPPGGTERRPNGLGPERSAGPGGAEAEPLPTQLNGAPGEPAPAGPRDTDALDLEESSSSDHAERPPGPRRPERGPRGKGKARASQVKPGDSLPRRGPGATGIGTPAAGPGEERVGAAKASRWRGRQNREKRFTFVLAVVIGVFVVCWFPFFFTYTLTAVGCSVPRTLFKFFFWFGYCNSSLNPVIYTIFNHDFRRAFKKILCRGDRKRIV
Outline: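 Displacement of a specific radioligand from HT29 membrane protein was counted by filter scintillation after 1 h. Compounds were screened in duplicate at 25 uM, and actives were retested in concentration series. Fitting was positive-direction against DMSO.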

[2] = biological target: human Adrenergic, Beta 1 Receptor (Adrb1), ADRB1 (gene 153) (UniProt P08588); assay: NVS_GPCR_hAdrb1: NovaScreen (NVS) G Protein-Coupled Receptor Assay for human Adrenergic, Beta 1 Receptor (Adrb1) (AID 2283258)
Outline: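 Membranes/protein extracted from human neuroepithelioma cells, radioligand competition binding read by filtration and scintillation 2 h post-dose. Single 25 uM duplicate screen, then concentration-response follow-up; DMSO as negative control.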

[3] = biological target: Beta-2 adrenergic receptor (Homo sapiens) (UniProt P07550); assay: NVS_GPCR_hAdrb2: NovaScreen (NVS) G Protein-Coupled Receptor Assay for human Adrenergic, Beta 2 Receptor (Adrb2) (AID 2283261)
Outline: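 Compounds screened in duplicate at 25 uM, then actives in concentration series. Human beta-2 receptor from CHO material, cell-free; radioligand displacement after 1 h measured by filtration and scintillation against DMSO baseline.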

[4] = biological target: human Adrenergic, Beta 3 Receptor (Adrb3), ADRB3 (gene 155) (UniProt P13945); assay: NVS_GPCR_hAdrb3: NovaScreen (NVS) G Protein-Coupled Receptor Assay for human Adrenergic, Beta 3 Receptor (Adrb3) (AID 2283262)
Chain of human Adrenergic, Beta 3 Receptor (Adrb3), ADRB3 (gene 155) (P13945 whole entry, looked up): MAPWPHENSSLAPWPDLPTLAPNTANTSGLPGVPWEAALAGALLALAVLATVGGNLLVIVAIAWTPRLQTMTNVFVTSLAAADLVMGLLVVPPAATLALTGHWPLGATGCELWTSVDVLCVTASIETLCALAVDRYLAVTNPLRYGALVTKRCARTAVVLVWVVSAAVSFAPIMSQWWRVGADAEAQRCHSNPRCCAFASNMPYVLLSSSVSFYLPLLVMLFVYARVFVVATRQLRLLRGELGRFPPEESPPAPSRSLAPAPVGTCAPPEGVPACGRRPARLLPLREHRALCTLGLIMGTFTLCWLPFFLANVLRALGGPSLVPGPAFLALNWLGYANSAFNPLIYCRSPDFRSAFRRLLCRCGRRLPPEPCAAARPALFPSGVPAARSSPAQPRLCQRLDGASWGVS
Outline: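 A cell-free filter binding assay read by scintillation counting, with displacement of a specific radioligand measured after 1 hour. The receptor source was SK-N-MC extracts (cells pretreated with isoproterenol and 8-bromo-cAMP). Compounds were first tested at 25 uM in duplicate and then in concentration series.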

[5] = biological target: human Dopamine Receptor D4.4 (DRD4.4), DRD4 (gene 1815) (UniProt P21917); assay: NVS_GPCR_hDRD4.4: NovaScreen (NVS) G Protein-Coupled Receptor Assay for human Dopamine Receptor D4.4 (DRD4.4) (AID 2283264)
Chain of human Dopamine Receptor D4.4 (DRD4.4), DRD4 (gene 1815) (P21917 whole entry, looked up): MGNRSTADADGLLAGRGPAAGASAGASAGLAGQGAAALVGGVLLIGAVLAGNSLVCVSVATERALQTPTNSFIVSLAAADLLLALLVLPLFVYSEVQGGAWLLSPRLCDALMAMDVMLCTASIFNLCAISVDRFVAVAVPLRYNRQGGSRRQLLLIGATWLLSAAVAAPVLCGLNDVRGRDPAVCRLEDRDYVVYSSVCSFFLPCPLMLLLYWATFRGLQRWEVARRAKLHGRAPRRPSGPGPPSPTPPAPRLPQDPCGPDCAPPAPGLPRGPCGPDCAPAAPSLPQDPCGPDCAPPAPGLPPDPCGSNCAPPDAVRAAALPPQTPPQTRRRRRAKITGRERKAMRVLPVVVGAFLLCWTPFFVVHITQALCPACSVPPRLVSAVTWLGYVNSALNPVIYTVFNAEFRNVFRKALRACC
Outline: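 Filter-binding assay with a tritiated or iodinated ligand, cell-free receptor prepared from CHO, 1 hour. Loss of bound radioactivity versus DMSO; single 25 uM duplicate screen, then concentration-response for actives.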

[6] = biological target: human Dopamine Receptor D2 (DRD2), DRD2 (gene 1813) (UniProt P14416); assay: NVS_GPCR_hDRD2s: NovaScreen (NVS) G Protein-Coupled Receptor Assay for human Dopamine Receptor D2 (DRD2) (AID 2283266)
Outline: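 Test compound (25 uM, duplicate in the primary screen; concentration series at follow-up) competed with radioligand for human DRD2 in CHO-derived membrane protein. Filter-based scintillation counting was done 1.5 hours after dosing, with loss of signal analysed against DMSO.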

[7] = biological target: human Histamine 1 Receptor (H1), HRH1 (gene 3269) (UniProt P35367); assay: NVS_GPCR_hH1: NovaScreen (NVS) G Protein-Coupled Receptor Assay for human Histamine 1 Receptor (H1) (AID 2283268)
Chain of human Histamine 1 Receptor (H1), HRH1 (gene 3269) (P35367 whole entry, looked up): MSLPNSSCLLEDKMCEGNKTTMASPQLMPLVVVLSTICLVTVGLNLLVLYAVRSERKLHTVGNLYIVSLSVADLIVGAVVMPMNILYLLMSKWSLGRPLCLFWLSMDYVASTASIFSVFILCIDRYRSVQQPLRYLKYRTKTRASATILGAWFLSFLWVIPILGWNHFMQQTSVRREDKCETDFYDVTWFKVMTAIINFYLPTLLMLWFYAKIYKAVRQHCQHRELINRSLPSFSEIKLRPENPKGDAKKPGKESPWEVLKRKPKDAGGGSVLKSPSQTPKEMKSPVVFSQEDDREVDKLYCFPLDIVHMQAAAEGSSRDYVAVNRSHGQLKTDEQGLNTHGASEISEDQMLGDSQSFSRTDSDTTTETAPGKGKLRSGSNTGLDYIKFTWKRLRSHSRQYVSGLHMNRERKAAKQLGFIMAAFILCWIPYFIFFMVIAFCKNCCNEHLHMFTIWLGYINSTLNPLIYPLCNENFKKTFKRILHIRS
Outline: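 Filter-based scintillation detection of radioligand binding to human H1, 1 h incubation; chemicals screened in duplicate at 25 uM, then concentration-response; signal loss relative to DMSO taken as activity.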

[8] = biological target: D(1A) dopamine receptor (Homo sapiens) (UniProt P21728); assay: NVS_GPCR_hDRD1: NovaScreen (NVS) G Protein-Coupled Receptor Assay for human Dopamine Receptor D1 (DRD1) (AID 2283269)
Chain of D(1A) dopamine receptor (Homo sapiens) (P21728 whole entry, looked up): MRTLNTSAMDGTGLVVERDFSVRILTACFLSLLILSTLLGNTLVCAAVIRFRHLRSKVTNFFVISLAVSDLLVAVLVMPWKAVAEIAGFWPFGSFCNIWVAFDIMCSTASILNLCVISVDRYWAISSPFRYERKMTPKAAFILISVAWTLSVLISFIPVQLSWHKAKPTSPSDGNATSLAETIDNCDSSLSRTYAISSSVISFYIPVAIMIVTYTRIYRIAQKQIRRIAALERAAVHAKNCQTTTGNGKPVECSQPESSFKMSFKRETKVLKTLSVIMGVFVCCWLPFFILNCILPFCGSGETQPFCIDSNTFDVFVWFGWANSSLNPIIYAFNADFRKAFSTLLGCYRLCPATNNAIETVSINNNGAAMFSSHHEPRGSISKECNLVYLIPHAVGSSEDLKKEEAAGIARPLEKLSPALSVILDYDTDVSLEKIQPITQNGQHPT
Outline: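 Radioligand displacement binding on membranes/protein extracted from HEK293 expressing human D1, cell-free; read 1 h after dosing by filter-based scintillation counting. Primary screen in duplicate at 25 uM, actives followed up in concentration series; signal loss versus DMSO baseline.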

[9] = biological target: Muscarinic acetylcholine receptor M1 (Homo sapiens) (UniProt P11229); assay: NVS_GPCR_hM1: NovaScreen (NVS) G Protein-Coupled Receptor Assay for human Muscarinic, M1 Receptor (AID 2283270)
Chain of Muscarinic acetylcholine receptor M1 (Homo sapiens) (P11229 whole entry, looked up): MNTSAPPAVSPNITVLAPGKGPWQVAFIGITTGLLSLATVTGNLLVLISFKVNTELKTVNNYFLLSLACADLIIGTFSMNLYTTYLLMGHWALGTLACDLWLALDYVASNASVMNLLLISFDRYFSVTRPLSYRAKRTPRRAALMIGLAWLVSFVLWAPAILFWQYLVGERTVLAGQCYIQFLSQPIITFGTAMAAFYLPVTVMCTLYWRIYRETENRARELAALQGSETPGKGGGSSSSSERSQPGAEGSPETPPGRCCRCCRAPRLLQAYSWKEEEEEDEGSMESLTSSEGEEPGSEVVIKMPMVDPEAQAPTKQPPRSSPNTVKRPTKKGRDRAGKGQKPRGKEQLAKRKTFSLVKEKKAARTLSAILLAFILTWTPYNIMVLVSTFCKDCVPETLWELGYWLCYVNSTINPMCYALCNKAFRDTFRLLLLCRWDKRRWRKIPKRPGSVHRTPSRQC
Outline: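 Actives from a duplicate 25 uM single-point screen were retested in concentration series. Binding measured as displacement of a radioligand from CHO-derived receptor preparation, 1 h incubation, filtration and scintillation counting, analysed as signal loss against DMSO.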

[10] = biological target: human Leukotriene B4 Receptor 1 (LTB4-BLT1), LTB4R (gene 1241) (UniProt Q15722); assay: NVS_GPCR_hLTB4_BLT1: NovaScreen (NVS) G Protein-Coupled Receptor Assay for human Leukotriene B4 Receptor 1 (LTB4-BLT1) (AID 2283271)
Chain of human Leukotriene B4 Receptor 1 (LTB4-BLT1), LTB4R (gene 1241) (Q15722 whole entry, looked up): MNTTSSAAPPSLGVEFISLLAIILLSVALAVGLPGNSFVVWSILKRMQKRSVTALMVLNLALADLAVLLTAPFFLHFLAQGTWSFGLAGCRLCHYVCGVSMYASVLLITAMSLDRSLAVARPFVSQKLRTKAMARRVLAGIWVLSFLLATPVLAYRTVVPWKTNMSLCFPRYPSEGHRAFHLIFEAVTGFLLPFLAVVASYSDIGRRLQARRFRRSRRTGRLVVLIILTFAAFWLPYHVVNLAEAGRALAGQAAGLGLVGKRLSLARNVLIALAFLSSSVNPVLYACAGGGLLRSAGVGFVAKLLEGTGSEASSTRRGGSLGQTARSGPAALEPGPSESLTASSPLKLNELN
Outline: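 Cell-free human neutrophil receptor preparation, 1 h exposure, radioligand binding read by filter scintillation counting. Single 25 uM duplicate screen, then concentration series topping at 50 uM; binding loss scored against DMSO baseline.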

[11] = biological target: Muscarinic acetylcholine receptor M3 (Homo sapiens) (UniProt P20309); assay: NVS_GPCR_hM3: NovaScreen (NVS) G Protein-Coupled Receptor Assay for human Muscarinic, M3 Receptor (AID 2283272)
Chain of Muscarinic acetylcholine receptor M3 (Homo sapiens) (P20309 whole entry, looked up): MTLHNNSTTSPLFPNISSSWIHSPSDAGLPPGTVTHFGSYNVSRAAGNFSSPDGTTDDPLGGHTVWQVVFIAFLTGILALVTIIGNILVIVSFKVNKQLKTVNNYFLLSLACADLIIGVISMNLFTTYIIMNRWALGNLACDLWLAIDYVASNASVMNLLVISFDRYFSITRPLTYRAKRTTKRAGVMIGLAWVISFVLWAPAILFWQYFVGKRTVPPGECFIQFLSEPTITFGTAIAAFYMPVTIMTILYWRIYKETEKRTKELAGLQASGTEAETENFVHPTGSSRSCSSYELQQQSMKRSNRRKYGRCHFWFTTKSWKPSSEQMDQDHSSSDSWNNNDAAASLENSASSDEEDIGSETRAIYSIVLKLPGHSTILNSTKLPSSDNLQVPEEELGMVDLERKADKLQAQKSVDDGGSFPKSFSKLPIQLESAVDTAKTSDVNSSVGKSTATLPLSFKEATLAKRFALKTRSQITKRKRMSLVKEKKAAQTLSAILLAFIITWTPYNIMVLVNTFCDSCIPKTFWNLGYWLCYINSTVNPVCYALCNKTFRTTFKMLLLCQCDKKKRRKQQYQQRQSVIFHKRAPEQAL
Outline: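 Radioligand displacement binding on human M3 receptor in CHO-derived membranes, 1 h incubation, filter-based scintillation counting. Primary screen in duplicate at 25 uM; actives followed up in concentration series; loss of signal versus DMSO.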

[12] = biological target: Muscarinic acetylcholine receptor M2 (Homo sapiens) (UniProt P08172); assay: NVS_GPCR_hM2: NovaScreen (NVS) G Protein-Coupled Receptor Assay for human Muscarinic, M2 Receptor (AID 2283273)
Outline: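 CHO-expressed human M2 receptor preparation, competitive displacement of a radioligand read by filter-based scintillation counting after 1 h. Single 25 uM duplicate screen, then concentration-response follow-up of actives; DMSO baseline.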

[13] = biological target: human Muscarinic, M4 Receptor, CHRM4 (gene 1132) (UniProt P08173); assay: NVS_GPCR_hM4: NovaScreen (NVS) G Protein-Coupled Receptor Assay for human Muscarinic, M4 Receptor (AID 2283274)
Outline: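 Filter-based scintillation counting of radioligand bound to CHO-expressed human M4 preparations after 1 h; loss of signal fitted versus DMSO. Initial duplicate testing at 25 uM, concentration-response follow-up for actives.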

[14] = biological target: Muscarinic acetylcholine receptor M5 (Homo sapiens) (UniProt P08912); assay: NVS_GPCR_hM5: NovaScreen (NVS) G Protein-Coupled Receptor Assay for human Muscarinic, M5 Receptor (AID 2283275)
Chain of Muscarinic acetylcholine receptor M5 (Homo sapiens) (P08912 whole entry, looked up): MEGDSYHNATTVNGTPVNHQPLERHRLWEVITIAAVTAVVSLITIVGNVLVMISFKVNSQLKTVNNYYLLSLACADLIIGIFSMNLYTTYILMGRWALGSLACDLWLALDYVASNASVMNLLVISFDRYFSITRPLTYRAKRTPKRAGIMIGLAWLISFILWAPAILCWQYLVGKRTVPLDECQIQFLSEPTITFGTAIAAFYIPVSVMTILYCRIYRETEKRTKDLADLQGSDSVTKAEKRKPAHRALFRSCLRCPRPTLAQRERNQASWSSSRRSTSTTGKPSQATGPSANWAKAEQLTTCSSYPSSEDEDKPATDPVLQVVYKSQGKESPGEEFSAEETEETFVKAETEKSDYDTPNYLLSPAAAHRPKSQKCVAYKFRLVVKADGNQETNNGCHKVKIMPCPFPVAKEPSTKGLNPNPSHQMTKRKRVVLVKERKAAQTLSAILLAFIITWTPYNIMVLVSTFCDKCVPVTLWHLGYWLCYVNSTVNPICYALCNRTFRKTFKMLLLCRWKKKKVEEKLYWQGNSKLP
Outline: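 Chemicals passing a primary duplicate screen at 25 uM were run as singleton concentration series, maximum 50 uM. Displacement of a specific radioligand from CHO-extracted receptor was read by filter scintillation after 1 h, relative to DMSO.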

[15] = biological target: Neuropeptide Y receptor type 2 (Homo sapiens) (UniProt P49146); assay: NVS_GPCR_hNPY2: NovaScreen (NVS) G Protein-Coupled Receptor Assay for human Neuropeptide Receptor Y2 (NPY2) (AID 2283277)
Chain of Neuropeptide Y receptor type 2 (Homo sapiens) (P49146 whole entry, looked up): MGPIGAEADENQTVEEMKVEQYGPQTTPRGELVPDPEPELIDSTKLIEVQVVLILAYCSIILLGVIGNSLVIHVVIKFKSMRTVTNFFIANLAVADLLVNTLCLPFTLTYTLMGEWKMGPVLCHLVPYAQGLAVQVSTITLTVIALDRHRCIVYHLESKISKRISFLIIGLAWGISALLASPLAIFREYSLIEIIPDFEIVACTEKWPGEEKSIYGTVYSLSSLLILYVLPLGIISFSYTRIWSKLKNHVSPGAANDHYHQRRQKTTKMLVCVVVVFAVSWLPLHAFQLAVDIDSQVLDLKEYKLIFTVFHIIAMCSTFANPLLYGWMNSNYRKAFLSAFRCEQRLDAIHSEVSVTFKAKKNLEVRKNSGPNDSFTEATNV
Outline: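 Chemicals were first tested in duplicate at 25 uM, then actives in singleton concentration series to 50 uM. Tracer binding to SK-N-MC-derived protein measured cell-free after 1 h via filter scintillation; signal loss relative to DMSO.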

[16] = biological target: human Endothelin Receptor Type B (ETB), EDNRB (gene 1910) (UniProt P24530); assay: NVS_GPCR_hETB: NovaScreen (NVS) G Protein-Coupled Receptor Assay for human Endothelin Receptor Type B (ETB) (AID 2283267)
Outline: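 Filter-based scintillation readout of radioligand displacement, 4 h, using membranes from human astrocytoma cells. Actives from a 25 uM duplicate screen were retested in concentration-response (top 50 uM) relative to DMSO baseline.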

[17] = biological target: human Neuropeptide Receptor Y1 (NPY1), NPY1R (gene 4886) (UniProt P25929); assay: NVS_GPCR_hNPY1: NovaScreen (NVS) G Protein-Coupled Receptor Assay for human Neuropeptide Receptor Y1 (NPY1) (AID 2283276)
Outline: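 Displacement of specific radioligand from NPY1 receptor of SK-N-MC origin, read by filtration and scintillation after 1 h. Compounds first tested at 25 uM in duplicate, then actives in concentration series; signal loss relative to DMSO.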

[18] = biological target: Type-1 angiotensin II receptor (Homo sapiens) (UniProt P30556); assay: NVS_GPCR_hAT1: NovaScreen (NVS) G Protein-Coupled Receptor Assay for human Angiotensin II receptor type 1 (AT1) (AID 2283263)
Outline: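 Hits from a 25 uM duplicate screen (threshold e.g. 30% inhibition) were run in concentration-response with 50 uM top concentration. Displacement of specific radioligand from KAN-TS membrane preparations measured after 3 h by filter scintillation, DMSO as baseline.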

[19] = biological target: human Adenosine A2a Receptor (AdoRA2a), ADORA2A (gene 135) (UniProt P29274); assay: NVS_GPCR_hAdoRA2a: NovaScreen (NVS) G Protein-Coupled Receptor Assay for human Adenosine A2a Receptor (AdoRA2a) (AID 2283256)
Chain of human Adenosine A2a Receptor (AdoRA2a), ADORA2A (gene 135) (P29274 whole entry, looked up): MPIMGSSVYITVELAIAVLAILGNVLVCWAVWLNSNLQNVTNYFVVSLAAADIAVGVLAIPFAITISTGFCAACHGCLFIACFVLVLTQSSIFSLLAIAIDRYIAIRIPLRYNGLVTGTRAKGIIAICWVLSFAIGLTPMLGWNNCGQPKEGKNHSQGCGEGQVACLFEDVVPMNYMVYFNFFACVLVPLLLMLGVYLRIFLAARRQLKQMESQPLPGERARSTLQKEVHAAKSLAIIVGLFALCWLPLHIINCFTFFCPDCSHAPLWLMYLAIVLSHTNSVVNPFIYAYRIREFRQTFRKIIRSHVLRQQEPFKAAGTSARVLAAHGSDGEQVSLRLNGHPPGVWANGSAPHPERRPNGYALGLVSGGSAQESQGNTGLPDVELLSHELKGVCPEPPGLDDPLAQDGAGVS
Outline: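 HEK293-derived receptor preparation, radioligand displacement, 1.5 h, filtration + scintillation read. Loss of bound signal scored vs DMSO. Single-point 25 uM in duplicate first, then concentration-response for actives.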

[20] = biological target: human Endothelin Receptor Type A (ETA), EDNRA (gene 1909) (UniProt P25101); assay: NVS_GPCR_hETA: NovaScreen (NVS) G Protein-Coupled Receptor Assay for human Endothelin Receptor Type A (ETA) (AID 2283265)
Outline: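 Binding of radioligand to membrane protein extracted from SH-SY5Y cells was read by filtration and scintillation after 3 h. Compounds were screened at 25 uM in duplicate, with hits followed up in singleton concentration series to 50 uM.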

Measured: AC50

NCc1cccc(C2CCN(C(=O)c3ccc(C#Cc4ccccc4F)o3)CC2)c1
inactive: [4]
active: [1] 25 µM | [2] 20.6 µM | [3] 12.6 µM | [5] 25 µM | [6] 9.74 µM | [7] 22.1 µM | [8] 5.14 µM | [9] 1.78 µM | [10] 25 µM | [11] 0.929 µM | [12] 0.923 µM | [13] 0.882 µM | [14] 4.14 µM | [15] 2.33 µM

O=C(O)Cc1cc(I)c(Oc2ccc(O)c(I)c2)c(I)c1
inactive: [16]

CCCCCCCCCCCC[N+](C)(C)C
active: [4] 25 µM | [6] 13 µM | [7] 15.7 µM | [8] 16.1 µM | [9] 4.64 µM | [11] 3.43 µM | [12] 1.39 µM | [13] 2.77 µM | [14] 1.93 µM | [17] 16 µM | [15] 38.9 µM

COc1ccc2cc(S(=O)(=O)N[C@H](CC(=O)N[C@H](Cc3ccc(CN4[C@H](C)CCC[C@@H]4C)cc3)C(=O)N(C)C(C)C)c3ccc4c(c3)OCO4)ccc2c1
active: [1] 18.8 µM | [7] 17.8 µM | [8] 30.2 µM | [9] 3.51 µM | [10] 11.6 µM | [11] 14.2 µM | [12] 0.535 µM | [13] 2.44 µM | [14] 4.37 µM | [15] 2.17 µM
inactive: [6]

CN(C[C@@H](CC[N+]12CCC(C3CCCCC3)(CC1)CC2)c1ccc(Cl)c(Cl)c1)C(=O)c1cc(C(F)(F)F)cc(C(F)(F)F)c1
active: [18] 33.1 µM
inactive: [16]

Cc1occc1C(=O)Nc1ccc(C(=O)N2CCC(F)(F)/C(=C\C(=O)N3CCC(N4CCCCC4)CC3)c3ccccc32)cc1
inactive: [4]
active: [19] 2.33 µM | [1] 3.18 µM | [7] 0.148 µM | [12] 4.43 µM | [13] 7.11 µM | [14] 5.91 µM

CC(O)CC(C)(C)O (configuration not stated)
active: [4] 0.159 µM

CCCCCCCCN(C)CCCCCCCC
inactive: [4] | [6] | [13]

Oc1ccc2ccccc2c1
inactive: [5]

O=C(O)Cn1c(=O)n(Cc2ccc(Br)cc2F)c(=O)c2ccc(Cl)cc21
inactive: [15]

CN(C)c1ccc(C(=C2C=CC(=[N+](C)C)C=C2)c2ccc(N(C)C)cc2)cc1
active: [1] 2.59 µM | [3] 14.4 µM | [4] 16.3 µM | [5] 1.11 µM | [20] 1.81 µM | [6] 2.02 µM | [10] 8.85 µM | [12] 0.939 µM | [13] 0.863 µM | [14] 0.861 µM | [17] 13.3 µM | [15] 16.6 µM

CCCCCCCCOC(=O)c1cc(O)c(O)c(O)c1
active: [19] 8.09 µM | [2] 22.6 µM | [6] 25 µM | [7] 42.8 µM | [13] 8.67 µM
inactive: [11]

CO[C@H]1/C=C/O[C@@]2(C)Oc3c(C)c(O)c4c(O)c(c(/C=N/N5CCN(C)CC5)c(O)c4c3C2=O)NC(=O)/C(C)=C\C=C\[C@H](C)[C@H](O)[C@@H](C)[C@@H](O)[C@@H](C)[C@H](OC(C)=O)[C@@H]1C
active: [15] 0.0867 µM
inactive: [18]

CCCCCCCCCCCO
inactive: [15]

O=C1c2ccccc2C(=O)N1CCc1noc(-c2ccc(CN3CCCCCC3)s2)n1
active: [1] 0.861 µM | [18] 14.8 µM | [6] 10.1 µM | [7] 7.44 µM | [9] 7.52 µM | [11] 3.96 µM | [12] 2.83 µM | [13] 7.92 µM | [14] 7.99 µM
inactive: [16] | [10]

COc1cc(C(=O)NC2CCN(C)CC2)ccc1Nc1ncc2c(n1)N(C1CCCC1)CC(F)(F)C(=O)N2C
active: [19] 13.8 µM | [1] 14 µM | [7] 2.74 µM | [9] 5.54 µM | [13] 16.7 µM | [14] 11.9 µM
inactive: [6]
